Assay outcomes (PubChem BioAssay)
D2 PAM-1 – HTS Assay for Positive Allosteric Modulators of the Human D2 Dopamine Receptor: Primary Screen for Potentiators; D(2) dopamine receptor (Homo sapiens), P14416; HEK293 T-REx D2, calcium flux, EC20 dopamine potentiation; potentiation, % at 10 µM; actives 0.34% (n = 340,000); AID 485347, 2010;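 active = potentiation over 3 SD above the plate norm, cut at about 30% in these data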; note: 0% is about no effect
Target sequence (P14416 whole entry, looked up): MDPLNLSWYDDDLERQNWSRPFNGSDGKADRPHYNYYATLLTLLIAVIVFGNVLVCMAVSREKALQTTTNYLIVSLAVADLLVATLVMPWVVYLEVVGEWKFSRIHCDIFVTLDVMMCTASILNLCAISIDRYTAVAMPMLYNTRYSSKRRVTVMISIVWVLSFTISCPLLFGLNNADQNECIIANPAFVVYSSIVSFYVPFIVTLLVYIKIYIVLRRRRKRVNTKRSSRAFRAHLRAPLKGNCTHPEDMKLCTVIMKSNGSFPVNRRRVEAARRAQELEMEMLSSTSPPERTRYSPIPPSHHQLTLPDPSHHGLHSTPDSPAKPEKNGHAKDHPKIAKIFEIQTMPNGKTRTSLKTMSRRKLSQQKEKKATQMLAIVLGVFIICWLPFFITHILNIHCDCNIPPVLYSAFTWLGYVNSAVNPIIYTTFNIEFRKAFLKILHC
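Primary screen. Calcium kinetics in induced HEK293 T-REx D2 cells: compound pre-addition 180 s, EC20 dopamine, 180 s more.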
D2 ag-1 – Beta-Arrestin HTS for Positive Allosteric Modulators of the Human D2 Dopamine Receptor: Agonists | D(2) dopamine receptor (Homo sapiens), P14416 | DiscoveRx PathHunter D2 beta-arrestin, luminescence, 90 min; 100% = 57 uM dopamine signal | activation, % (test concentration not listed) | actives 0.084% (n = 360,000) | AID 624465, 2012; in the data active = activation above about 40%; inconclusive = between about 15% and that limit
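Agonist mode: compounds alone added to overnight-plated D2 PathHunter cells for 90 min at 37 C, with 57 uM final dopamine (EC100) defining full response. Beta-arrestin recruitment detected by chemiluminescent reagent, read after 1 h at ambient temperature.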
D2 ag-2 – HTS Assay for Allosteric Agonists of the Human D2 Dopamine Receptor: Primary Screen for Agonists; D(2) dopamine receptor (Homo sapiens), P14416; HEK293 T-REx D2 cells, calcium flux agonist mode; activation, % at 2 µM; actives 0.53% (n = 340,000); AID 485358, 2010;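 active = activation over 3 SD above normal in the single-dose calcium agonist read, cut at about 30% in these data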; note: 0% is about no effect
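Agonism is scored from calcium flux in a force-coupled, inducible HEK293 cell line expressing D2, read kinetically for 180 s after compound addition against dopamine controls.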
D2 PAM-2 – Beta-Arrestin HTS for Positive Allosteric Modulators of the Human D2 Dopamine Receptor: Potentiators; D(2) dopamine receptor (Homo sapiens), P14416; DiscoveRx D2 beta-arrestin cells, luminescence, 90 min; 100% = 57 uM dopamine signal; potentiation, % (test concentration not listed); actives 0.23% (n = 360,000); AID 624464, 2012; in the data active = potentiation above about 50%; inconclusive = mostly about 30% to 49%
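PathHunter beta-arrestin assay in DiscoveRx D2 cells. Compounds were added with an EC20 of dopamine (50 nM final) for 90 min at 37 deg C. Luminescence was read 1 h after detection reagent, with 57 uM dopamine as the EC100 control.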
D2 antag – HTS Assay for Allosteric Antagonists of the Human D2 Dopamine Receptor: Primary Screen for Antagonists; actives 2% (n = 340,000); HEK293 TREx D2 cells, calcium flux, dopamine EC80; D(2) dopamine receptor (Homo sapiens), P14416; inhibition, % at 10 µM; in the data active = inhibition above about 30%; inactive = below that, where a call was filed; note: 0% is about no effect
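Calcium mobilization kinetics were recorded at 1 s intervals in tetracycline-induced HEK293 T-REx D2 cells, first for 180 s after compound addition and then 180 s after EC80 dopamine.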
* marks the source's active call; other numbers are inactive results; ? = inconclusive; · = not tested or not shown. A selection: hits, their analogues and other compounds. The true share with any hit is near 2.4%.

SMILES	D2 PAM-1	D2 ag-1	D2 ag-2	D2 PAM-2	D2 antag
Cc1cccc(CS(=O)(=O)Cc2ccc(C(=O)NCc3cccnc3)o2)c1	·	0	2	-1	33*
Cc1cc(C)c2c(c1)c(C)cc1nnc(SCC(=O)c3ccccc3)n12	-7	·	·	·	·
O=C(NN1C(=O)/C(=C/c2cc([N+](=O)[O-])ccc2O)SC1=S)c1ccccc1O	-9	·	1	·	-2
Cc1cc(C)cc(NC(=O)C2CCN(c3nc4ccccc4nc3C(F)(F)F)CC2)c1	2	·	0	·	·
CN(C)CC/C=C1\c2ccccc2Sc2ccc(Cl)cc21	-29	-3	2	-25	85*
O=C(O)CCC(=O)N1CCc2cc(S(=O)(=O)N3CCC(Cc4ccccc4)CC3)ccc21	1	-4	1	-4	34*
c1ccc(Cn2nnnc2CN2CCN(Cc3ccc4c(c3)OCO4)CC2)cc1	-1	0	1	-36	4
CC1CN(CCOc2ccccc2-c2ccccc2)CC(C)O1 (stereo not given)	-17	-6	0	-25	71*
Cc1ccc(C(=O)NCC(C)(C)O)cc1	19	-2	0	-2	38*
COc1ccc(CC(=O)Nc2sc3c(c2C(N)=O)CCCC3)cc1OC	2	6	0	5	3
O=C(COc1ccc(Br)cc1)NCC1COc2ccccc2O1 (stereo not given)	-24	2	0	-24	33*
CCN(CC)CCCNC(=O)CN1C(=O)CSc2ccc(S(=O)(=O)N3CCOCC3)cc21	15	-1	1	-2	-14
Cc1ccc(S(=O)(=O)c2cc3c(=O)n4ccccc4nc3n(C)c2=N)cc1C	36*	-3	0	-3	4
O=C(c1ccc(=O)[nH]c1)N1CCN(S(=O)(=O)c2ccc(Cl)cc2)CC1	4	2	1	-1	5
CC(C)(Oc1ccc(Cl)cc1)C(=O)Nc1c2c(nn1C(C)(C)C)CS(=O)(=O)C2	7	5	0	3	-18
CCc1ccc(C2=NN(CCC(=O)NCCc3ccc(OC)c(OC)c3)C(=O)CC2)cc1	-17	·	·	·	·
Cn1c(=O)c2nc(SCCO)n(C)c2n(C)c1=O	·	6	·	-1	·
CCc1ccc(NC(=O)N(Cc2cccnc2)Cc2ccco2)cc1	32*	-2	0	-14	-6
COc1ccccc1-c1c(C)[nH]n2c(=O)c(Cc3ccccc3)c(C)nc12	-22	0	0	-17	54*
CCOC(=O)Cc1c(C)nc2c(-c3ccccc3)c(C)[nH]n2c1=O	34*	2	0	-18	-10
c1ccc(-c2ccccc2OCCOCCN2CCCCC2)cc1	-25	-6	0	-26	87*
CCCCC(=O)NC(=S)Nc1ccccc1C(=O)Nc1ccccc1	-4	-5	-1	-16	4
CCCN1CCN(CCCNC(=O)c2cc3c(=O)oc4ccc(C)cc4c3s2)CC1	34*	-2	0	-11	5
CCc1cc2c(cc3c(=O)n(CC(=O)NCc4cc(Br)ccc4OC)ncn32)s1	6	·	-1	·	·
O=C(COc1ccccc1F)Nc1ccccc1OCc1cc(=O)n2ccccc2n1	7	·	·	·	·
SMILES	D2 PAM-1	D2 ag-1	D2 ag-2	D2 PAM-2	D2 antag
Cc1cc(NC(=O)COC(=O)C2CCC(=O)N2)c([N+](=O)[O-])cc1C (stereo not given)	9	-4	4	-5	-16
Cc1cc(C)c(NC(=O)C2CCN(c3nnc(C)c4c(C)n(-c5ccccc5)nc34)CC2)c(C)c1	1	·	0	·	·
CCCOc1ccccc1C(=O)N(Cc1cccc(Br)c1)C1CCS(=O)(=O)C1 (stereo not given)	1	2	1	3	47*
Cc1ccc(NC(=O)C2CCN(S(=O)(=O)c3ccc4c(c3)NC(=O)C(C)S4)CC2)cc1Cl (stereo not given)	-14	0	2	-1	73*
CCOC(=O)N1CCN(C(=O)COC(=O)COc2c(C)cc(C)cc2C)CC1	·	-5	·	-5	·
N/C(Cc1ccc(Cl)cc1Cl)=N\OC(=O)c1ccccc1	-14	63*	0	22	-43
Cc1cc(C)cc(Nc2cc(=O)n(C3CCCCC3)c(=O)[nH]2)c1	3	1	1	-1	6
CCN(C(=O)c1sc2nc3n(c(=O)c2c1C)CCCC3)c1ccccc1F	-5	·	1	·	·
O=C(COC(=O)COc1ccccc1)Nc1ccc(Br)cc1F	·	-3	·	-6	·
Cc1cccc(C)c1N1C(=O)CC(N(O)c2ccccc2)C1=O (stereo not given)	-5	7	-1	51*	-19
O=C(NC1CCN(Cc2ccccc2)CC1)c1cccc(Br)c1	-26	-1	0	-13	98*
CCCC(=O)N1CCc2cc(-c3nc(N)sc3C)ccc21	-1	-1	0	-9	15
Cc1ccc(-c2nc3cc(NC(=O)C(C)C)ccc3o2)cc1	-8	-1	-1	-11	3
Cc1nc2nc(SCC(=O)NCCCN3CCCCCC3)nn2c(C)c1Cc1ccccc1	5	-4	0	-11	-6
CCCCNC(=O)c1ccc2c(c1)N(C)C(=O)c1ccccc1S2	-9	1	-1	-13	-27
CCN(Cc1ccccc1)S(=O)(=O)c1ccc(C(=O)Nc2nnc(-c3ccccc3OC)o2)cc1	-2	1	1	-1	42*
Cc1cc[n+](-c2[nH]c(=O)sc2/C=N/NC([S-])=Nc2ccccc2)cc1	0	-2	0	-14	-12
O=C(O)c1ccc(NS(=O)(=O)c2ccc(N3C(=O)CCC3=O)cc2)cc1	-16	-6	-1	-8	39*
COc1ccc(C(=O)CSc2nc3cccnc3n2C)cc1	11	-3	0	1	-14
Cn1c2ccccc2c2ncn(CCCN3CCOCC3)c(=O)c21	38*	-2	0	-6	-1
Cc1cc(Cl)ccc1NS(=O)(=O)c1ccc2c(c1)CC(C)N2C(=O)C1CCC1 (stereo not given)	2	·	-1	·	·
O=C(COC(=O)c1cc[n+]([O-])cc1)Nc1ccc(Br)cc1	-2	2	-1	-2	-24
O=C(CNCc1ccco1)Nc1ccccc1-n1cccc1	12	0	0	-4	38*
